Rows were chosen to be rich in hits. Some 21% of all compounds tested hit in one or more screens of this group.
NS1 function inh = qHTS Assay for Inhibitors of Influenza NS1 Protein Function. 0.4% of 270,000 active. Potency, µM (titrated, usually from 46.1 µM), for inactives: at the highest dose activity, positive = more growth. AID 2326, 2010; calls by dose curve; note: potency is the fitted concentration of half-maximal effect; actives are rising curves; nearly all actives have a fitted effect of over 50% in size
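Compounds were scored for reversing the slow growth caused by influenza A NS1 in S. cerevisiae, measured by optical density at 600 nm. Assay medium contained 2% galactose at pH 6.0; NS1-free yeast of the same strain were the positive control.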
Sm TGR block = qHTS Assay for the Inhibitors of Schistosoma Mansoni Peroxiredoxins; Schistosoma mansoni thioredoxin glutathione reductase (TGR), Q962Y6; purified TGR, DTNB reduction, TNB absorbance 405 nm; Potency, µM (series often up to 114 µM), for the others: at the top dose activity change, negative = inhibition, actives largely listed as inhibitors; 3% of 360,000 active; AID 485364, 2010; note: potency is the fitted concentration of half-maximal effect; % is set by controls: 0 for no effect and ±100 for the full control effect; nearly all actives have a fitted effect of over 60% in size
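Kinetic colorimetric format: TGR-catalysed, NADPH-driven DTNB reduction monitored via TNB absorbance. Enzyme dispensed at 20 nM; compound exposure 15 min at room temperature before reaction start.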
CHX counter = Cycloheximide Counterscreen for Small Molecule Inhibitors of Shiga Toxin; cell reporter, cycloheximide protein synthesis inhibition counterscreen; max response, %; 12% of 300,000 active; in the data active = max response mostly above about 13%, no sharp cut-off; inactive = mostly below about 14%; note: read at 38.3 µM for the half of the compounds with a filed dose; 0% is about no effect
Shiga toxin inh = A qHTS for Small Molecule Inhibitors of Shiga Toxin | 9.2% of 290,000 active | inhibition, % at 38.7 µM | Vero cells, Shiga toxin protein synthesis inhibition reporter; in the data active = inhibition mostly above about 28%, no sharp cut-off; inactive = mostly below about 43%; note: 0% is about no effect
Pf growth 96h = Primary qHTS for delayed death inhibitors of the malarial parasite plastid, 96 hour incubation | Potency, µM (titrated, usually from 28.7 µM), for inactives: top-dose activity change, negative = inhibition, actives largely listed as inhibitors | 6.9% of 320,000 active | P. falciparum luciferase reporter growth, 96 h; note: potency is the fitted concentration of half-maximal effect; % is set by controls: 0 for no effect and ±100 for the full control effect
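Delayed-death screen, second-generation endpoint: infected erythrocytes, 2% hematocrit, 0.05% parasitemia final; 96 hours at 37 C, 5% CO2; luciferase detection reagent; luminescence decrease equals reduced growth.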
Pf growth 48h = Primary qHTS for delayed death inhibitors of the malarial parasite plastid, 48 hour incubation; P. falciparum luciferase growth in erythrocytes, 48 h; Potency, µM (highest dose often 28.7 µM), without a hit: at the top dose activity change, negative = inhibition, hits mostly inhibitors; 5.9% of 310,000 active; AID 504832, 2011; note: potency is the fitted concentration of half-maximal effect; % is set by controls: 0 for no effect and ±100 for the full control effect
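Luminescence readout; reporter = integrated firefly luciferase in P. falciparum. RBC culture at 2% hematocrit, 0.1% parasitemia final, 37 C/5% CO2; decreased signal taken as growth inhibition.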
Active calls of the source: *; i = inactive; ? = inconclusive; . = not tested or not shown; [ ] = dose if it differs, or a comment. Unless noted, calls come from the whole dose curve; as a rule, active = well fitted curve in the direction sought with a large enough effect; inconclusive = small, poorly fitted or top-dose-only effect, or another doubt; inactive = no such curve, though single readings can be large; an effect the other way counts as inactive or inconclusive.

SMILES | NS1 function inh | Sm TGR block | CHX counter | Shiga toxin inh | Pf growth 96h | Pf growth 48h
O=C(NCc1ccccc1Cl)c1ccc(S(=O)(=O)NCc2ccco2)cc1 | . | -6% | . | . | 60% | 50%
Nc1ccc(C(=O)N/N=C/c2cn(Cc3ccccc3F)c3ccccc23)cc1 | -3% | 1% | 19* | 33* | -5% | -13%
Cc1ccc(-c2csc3nc(SCC(N)=O)n(Cc4ccccc4)c(=O)c23)cc1 | 25% | -4% | -2 | -15 | 10% | 13µM*
OCCC1CN(Cc2cnc(N3CCOCC3)s2)CCN1C1CCCC1 (stereo not drawn) | ? | -1% | 0 | -2 | -3% | -10%
CCCn1cnc2cc(NCc3cccs3)ccc21 | 9% | -5% | 33* | 106* | 47% | 57%
CCN(CC)c1nc(-c2ccc(C(C)(C)C)cc2)nc2ccccc12 | . | 11% | . | . | . | .
CC(C)C(=O)Nc1nc2ccc(S(C)(=O)=O)cc2s1 | -5% | . | 27 | 28 | 9% | 17%
CCOC(=O)c1cnc(SCC(=O)N2CCOCC2)nc1N | -4% | -13% | -3 | -2 | ? | -20%
O=C(Nc1nc2ccccc2[nH]1)c1ccc(Cl)c(S(=O)(=O)N2CCCC2)c1 | 10% | 21% | 33* | 71 | -104% | .
Cc1nc(NC(=O)CC(C)C)sc1-c1csc(Nc2ccc(Cl)cc2)n1 | 23% | 0% | 2 | -15 | 4.7µM* | 10µM*
Cc1[nH]nc(SCC(=O)N2CCC(C)CC2)c1[N+](=O)[O-] | 4% | -6% | 17* | 18 | -25% | .
O=C(Nc1ccccc1N1CCCC1)c1ccc(Cl)c(S(=O)(=O)N2CCOCC2)c1 | . | -7% | . | . | 8.3µM* | 12µM*
COc1cccc(C(CC(=O)Nc2cccc3ccccc23)NC(=O)c2ccccc2)c1 (stereo not drawn) | -2% | -25% | 4 | -5 | ? | ?
O=[N+]([O-])c1ccc(N/N=C2\CC3CC=CC23)cc1 (stereo not drawn) | 6% | -14% | 42* | 82* | 296% | 95%
Cc1[nH]c2ccccc2c1C(=O)C(=O)NCCc1c[nH]c2ccccc12 | 18% | 7% | -4 | -5 | ? | -10%
C/C(Cn1nnc([N+](=O)[O-])n1)=N\NC(=O)c1ccc(C)cc1 | 27% | -8% | 43* | 82* | ? | ?
Clc1ccc(-c2cnn3c(-c4ccncc4)ccnc23)cc1 | . | 8% | 35* | 89* | 277% | i
COc1ccc(N2CCN(C(=O)CCS(=O)(=O)c3ccc(C)cc3)CC2)cc1 | -2% | 25µM* | -3 | -9 | -7% | 0%
CC1(C)CC(=O)c2c(oc3c(Cl)cc(NS(=O)(=O)c4ccc(Br)cc4)cc23)C1 | . | -11% | . | . | . | .
Clc1ccc(SCCn2ccnc2)cc1 | -10% | 2% | -2 | 10 | 13µM* | -17%
CCCN1CCC(=O)N([C@H](CSc2ccc(OC)cc2)c2ccccc2)CC1 | 1% | 22µM* | 15* | 37* | ? | ?
CC(=O)NCCc1ccc(C(=O)CSc2nnc(C3CC3)n2C2CC2)cc1 | . | ? | . | . | 10% | 34%
Cc1c(Br)c([N+](=O)[O-])nn1CC(=O)NCC1CCCO1 (stereo not drawn) | 0% | -7% | -4 | -11 | 22% | 12%
Nc1c(S(=O)(=O)c2ccccc2)c2nc3ccccc3nc2n1Cc1ccco1 | ? | 18µM* | -5 | -32 | 12µM* | ?
Cc1ccc(OCC(=O)NC2CCS(=O)(=O)C2)c(C)c1 (stereo not drawn) | 0% | 3% | 5 | -14 | 5.9µM* | 8%
SMILES | NS1 function inh | Sm TGR block | CHX counter | Shiga toxin inh | Pf growth 96h | Pf growth 48h
CCOc1ccc(CNc2ccc(N3CCCC3)cc2)cc1 | -10% | ? | 17* | 33 | -28% | 1.9µM*
Cc1ccc(C(=O)N2CCN(c3ccccc3)CC2)cc1C | -10% | -10% | 27* | 43* | . | 19%
CC(C)(C)c1cc(CN2CCOCC2)c(C(=O)O)o1 | 2% | 2% | -2 | -6 | 3.3µM* | 11%
CCN1C(=O)/C(=C2/C=Cc3ccccc3N2C)OC1=S | -111% | 3% | 37* | 44 | 6% | .
Cc1noc(NC(=O)c2cccc(C(F)(F)F)c2)c1Cl | -7% | . | 1 | -17 | -27% | -10%
S=c1[nH]nc(-c2ccc(Cl)cc2Cl)n1Cc1ccccc1 | 11% | 6% | 4 | 21 | 0% | 43%
Cc1ccc(C2(c3noc(CN(C)CCCN4CCOCC4)n3)CCCC2)cc1 | -5% | -1% | 2 | -6 | 8.3µM* | -9%
O=C(NNC(=O)c1cccs1)c1ccco1 | 4% | 0% | 6 | 20 | ? | 8%
Cc1cc(=O)[nH]c(N/N=C/c2cccc(Br)c2)n1 | 2% | -15% | 15* | . | -19% | ?
NC(=O)C1CCN(CC(=O)Nc2cccc(C(=O)Nc3cccc(C(F)(F)F)c3)c2)CC1 | -6% | -3% | -2 | -10 | ? | 1.2µM*
Cc1ccc2c(c1)C(c1ccncc1)=NNC(c1ccc(F)cc1)=N2 | . | -7% | 16 | 16 | 52% | ?
COc1cc(-c2ccc(Nc3ccccc3C(=O)O)c(OC)c2)ccc1Nc1ccccc1C(=O)O | 3% | 45µM* | -1 | 13 | ? | ?
CCOc1ccc(S(=O)(=O)NCCC(=O)NCCc2ccc(OCC)c(OCC)c2)cc1 | . | 3.2µM* | . | . | ? | -26%
CCOC(=O)c1csc(NC(=O)CSc2nnc(C3CC3)n2C)n1 | -1% | 2% | -8 | -5 | ? | -12%
C/C(=N\N1CCCCCC1)c1c(O)n(C2CCCCC2)c(=O)[nH]c1=O | 1% | 17% | 11 | 22 | 13µM* | ?
Cc1ccc(NC(=S)c2ccncc2)cc1 | -9% | 2% | 18 | 5 | 52% | 22%
CCc1ccc(S(=O)(=O)/N=C2/C=C(Sc3ncn[nH]3)C(=O)c3ccccc32)cc1 | -35% | 0.32µM* | 19* | 49* | 4.1µM* | 2.9µM*
O=C(NC1CCCCC1)c1n[nH]c2c1CCCCC2 | . | -3% | . | . | 47% | ?
O=[N+]([O-])c1cc2c(cc1[N+](=O)[O-])OCCOCCOCCOCCO2 | . | ? | -4 | 12 | -17% | -15%
Cc1ccc(C23CC4CC(CC(C(=O)NC(C)C)(C4)C2)C3)cc1 | -17% | 2% | 2 | 1 | 9.3µM* | -17%
Cc1nc2ccccc2c(=O)n1CCc1ccccc1 | -8% | 7% | 16* | 53 | ? | ?

Compound activity deposited in PubChem BioAssay by National Center for Advancing Translational Sciences (NCATS).
